Molecules are shown by their SMILES.

This experiment concerns LOC_OS01G60330-cb001. The experiment is described as follows: thermal shift delta Tm vs DMSO control; higher = stronger stabilization (binding). Particulars: 12.5 µM; protein concentration 2 µM. The method, boiled down:
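Compounds dissolved in DMSO were added to purified rice kinase domain constructs, which had been expressed in E. coli, for differential scanning fluorimetry. Each well held 19.5 μl of 2 μM kinase in 100 mM potassium phosphate pH 7.5, 150 mM NaCl, 10% glycerol and 5 × SYPRO Orange. Fluorescence was followed from 25°C to 95°C at a rate of 0.05°C/s. Shifts in Boltzmann-fitted melting temperature are triplicate means relative to DMSO-only protein.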
For `Cc1nc(NC(=O)N2CCC[C@H]2C(N)=O)sc1-c1ccnc(C(C)(C)C(F)(F)F)c1` [Alpelisib (BYL719)], the “thermal shift delta Tm” value is 0.43 °C.

Regarding `O=C(NCCO)c1cccc(-c2cc(Nc3ccc(OC(F)(F)F)cc3)ncn2)c1`, the “thermal shift delta Tm” value was 0.68 °C.

On to `C[C@@H](Nc1cc(F)cc(F)c1)c1cc(C(=O)N(C)C)cc2c(=O)cc(N3CCOCC3)oc12`, for which the “thermal shift delta Tm” value turned out to be 1.18 °C.

`C[C@@H]1COCCN1c1cc(=O)n2c(n1)N(Cc1cncc(Cl)c1)[C@H](C(F)(F)F)CC2`: the “thermal shift delta Tm” value turned out to be 1.13 °C.

As for `CNc1nc(-c2ccc3c(N)n[nH]c3c2)cc(N2C[C@@H](C(=O)NC3CCCCC3)CC[C@H]2C)n1`, the “thermal shift delta Tm” value came to 0.28 °C.

For `COc1cc(N2CCC(N(C)C)CC2)ccc1Nc1ncc(Cl)c(Nc2ccccc2P(C)(C)=O)n1`, the “thermal shift delta Tm” value worked out at 0.43 °C.

For `CN1CCN(c2ccc3nc(-c4c(N)c5c(F)cccc5[nH]c4=O)[nH]c3c2)CC1` [Dovitinib (TKI258) Lactate], the “thermal shift delta Tm” value came out at 14.2 °C.

Take `N#C/C(=C(/N)Sc1ccc(N)cc1)c1ccccc1C(F)(F)F`: the “thermal shift delta Tm” value was 0.59 °C.

As for `Cc1c(C(=O)N2CCOc3ccc(-c4ccc(N)nc4)cc3C2)ccc(S(C)(=O)=O)c1F`, the “thermal shift delta Tm” value was 0.34 °C.

Regarding `CCOc1cc2ncc(C#N)c(Nc3ccc(F)c(Cl)c3)c2cc1NC(=O)/C=C/CN(C)C` [Pelitinib (EKB-569)], the “thermal shift delta Tm” value is 0.74 °C.

With `Oc1ccc(Nc2nc(-c3ccc(Cl)cc3)cs2)cc1`, the “thermal shift delta Tm” value came out at 2.57 °C.

Regarding `O=C(Nc1ccccc1C(=O)NC1CCCCNC1=O)c1cc2ccccc2s1` (centres undefined), the “thermal shift delta Tm” value was found to be 1.02 °C.

`CC(C)c1c2cc(-c3ccnc(NC4CCC(NC5CCOCC5)CC4)n3)ccc2nn1C` (centres undefined): the “thermal shift delta Tm” value stood at 0.07 °C.

`NCC(=O)Nc1ccc(-n2nc(C(F)(F)F)cc2-c2ccc3c(ccc4ccccc43)c2)cc1`: the “thermal shift delta Tm” value worked out at 4.36 °C.

These data come from the supplement of paper PMC9694430.
